Assay outcomes: PubChem BioAssay, National Center for Advancing Translational Sciences (NCATS)
In the library only some 18% were active in any assay of this set; here they are far more common.
TDP1 inh = inhibitors of human tyrosyl-DNA phosphodiesterase TDP1. AID 485290. Potency, µM (series often up to 130 µM), for inactives: at the highest dose activity change, negative = inhibition, hits mostly inhibitors. actives 0.28% (n = 350,000). recombinant TDP1, AlphaScreen DNA substrate cleavage. Q9NUW8; also: potency is read from the fitted curve at half-maximal effect; % is scaled to controls: 0 for no effect and ±100 for the full control effect; nearly all actives have a fitted effect of over 40% in size
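Recombinant human Tdp1 (E. coli-expressed, 1 nM final) preincubated with compounds 15 min at room temperature, then 5'-biotin/3'-phosphotyrosine-FITC DNA substrate (15 nM final) added for 5 min. AlphaScreen beads (10 ug/ml final) added 10 min; cleavage lowers signal.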
PLK1 PBD block = PLK1 (human) polo-box domain binding inhibition; Potency, µM, for inactives: max response, negative = inhibition, hits mostly inhibitors; Plk1 PBD binding of FITC phosphopeptide, fluorescence polarization; actives 2.8% (n = 360,000); also: potency is read from the fitted curve at half-maximal effect; series mostly up to about 57 µM; % is scaled to controls: 0 for no effect and ±100 for the full control effect; nearly all actives have a fitted effect of over 65% in size
VDR inhibitor = blocks the human vitamin D receptor | P11473 | VDR-SRC2-3 peptide fluorescence polarization, 2 h | Potency, µM, inactives show max response, negative = inhibition, hits mostly inhibitors | actives 0.93% (n = 400,000); also: potency is read from the fitted curve at half-maximal effect; % is scaled to controls: 0 for no effect and ±100 for the full control effect
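Measured by FP: displacement of SRC2-3 coactivator peptide from VDR by library compounds, following a two-hour ambient incubation.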
KAT2A inh = inhibitors of human GCN5L2 histone acetyltransferase; actives 0.21% (n = 390,000); GCN5L2 HAT assay, ThioGlo1 CoA-SH fluorescence; Potency, µM (highest dose often 58.9 µM), for the others: at the top dose activity change, negative = inhibition, most hits filed as inhibitors; AID 504327; also: potency is read from the fitted curve at half-maximal effect; % is scaled to controls: 0 for no effect and ±100 for the full control effect
Target sequence (Q92830 whole entry, looked up): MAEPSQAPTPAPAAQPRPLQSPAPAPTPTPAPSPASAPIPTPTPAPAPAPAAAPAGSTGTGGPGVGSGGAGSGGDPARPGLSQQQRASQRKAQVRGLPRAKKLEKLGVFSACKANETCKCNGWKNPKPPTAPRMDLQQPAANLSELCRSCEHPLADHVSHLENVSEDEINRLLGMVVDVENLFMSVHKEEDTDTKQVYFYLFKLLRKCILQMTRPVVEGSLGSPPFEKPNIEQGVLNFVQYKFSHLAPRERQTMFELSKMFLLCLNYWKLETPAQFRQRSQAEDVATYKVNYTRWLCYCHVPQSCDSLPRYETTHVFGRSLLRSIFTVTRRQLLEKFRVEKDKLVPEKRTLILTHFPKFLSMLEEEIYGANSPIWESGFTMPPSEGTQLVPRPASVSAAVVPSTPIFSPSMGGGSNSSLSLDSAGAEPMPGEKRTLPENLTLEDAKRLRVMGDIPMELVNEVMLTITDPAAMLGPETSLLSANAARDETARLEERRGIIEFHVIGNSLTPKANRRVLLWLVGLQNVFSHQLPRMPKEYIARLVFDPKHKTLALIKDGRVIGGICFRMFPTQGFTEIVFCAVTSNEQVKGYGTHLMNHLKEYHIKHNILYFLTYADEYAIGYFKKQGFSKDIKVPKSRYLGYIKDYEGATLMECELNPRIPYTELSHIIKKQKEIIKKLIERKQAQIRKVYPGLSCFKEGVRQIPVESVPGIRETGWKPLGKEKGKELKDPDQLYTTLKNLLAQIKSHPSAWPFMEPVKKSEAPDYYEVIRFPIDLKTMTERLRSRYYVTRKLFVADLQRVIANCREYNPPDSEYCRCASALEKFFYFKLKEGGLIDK
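Compounds, pin-transferred from DMSO stocks, meet 20nM GCN5L2 for 15 min before the reaction begins with H3(1-25) peptide (75uM) and acetyl-CoA (70uM). Thiol-reactive ThioGlo1 reports CoA release over 20 min at room temperature.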
DT40 TDP1 no CPT = qHTS for Inhibitors of human tyrosyl-DNA phosphodiesterase 1 (TDP1): qHTS in cells in absence of CPT; DT40 Tdp1-/- hTDP1 cells, no CPT, ATP luminescence, 48 h; Potency, µM (doses to about 46.2 µM), for inactives: top-dose activity change, negative = growth inhibition, usual class: inhibitors; actives 15% (n = 420,000); also: potency is read from the fitted curve at half-maximal effect; % is scaled to controls: 0 for no effect and ±100 for the full control effect; nearly all actives have a fitted effect of over 55% in size
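Compound effects on proliferation are scored in DT40 Tdp1-/-;hTDP1 cells in the absence of CPT. ATP levels (CellTiter-Glo luminescence) are recorded after a ≥48 hr, 37 °C incubation.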
DT40 TDP1 CPT = growth inhibition of DT40 Tdp1-/-;hTDP1 cells with camptothecin (screen for TDP1 inhibitors) | AID 686979 | actives 12% (n = 420,000) | chicken DT40 Tdp1-/-;hTDP1 cells + 20 nM CPT, ATP luminescence, 48 h | Potency, µM (titrated, usually from 46.2 µM), without a hit: at the highest dose activity change, negative = growth inhibition, usual class: inhibitors; also: potency is read from the fitted curve at half-maximal effect; % is scaled to controls: 0 for no effect and ±100 for the full control effect; nearly all actives have a fitted effect of over 55% in size
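Cell growth measured by CellTiter-Glo luminescence after a minimum 48 h, 37 C compound exposure with 20 nM CPT in Tdp1-knockout DT40 cells stably expressing hTDP1, seeded 400/well; qHTS titration format.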
USP1 UbRho = USP1-UAF1 deubiquitinase inhibition validated. shares compounds with VDR inhibitor. Ub-Rhodamine cleavage, fluorescence kinetic read. Potency, µM (top dose mostly 56.8 µM), for inactives: at the top dose activity change, negative = inhibition, usual class: inhibitors. actives 50% (n = 50). AID 540327
VDR confirm = confirmation of human vitamin D receptor inhibitors; actives 89% (n = 840); Potency, µM, hits mostly inhibitors; shares compounds with VDR inhibitor; VDR-coactivator inhibition assay, qHTS confirmation; also: potency is read from the fitted curve at half-maximal effect
VDR FP = VDR (human) coactivator binding inhibition, fluorescein polarization; VDR-coactivator binding, fluorescein fluorescence polarization; actives 48% (n = 840); shares compounds with VDR inhibitor; AID 602200; Potency, µM (doses to about 57.1 µM), for the others: at the top dose activity change, negative = inhibition, usual class: inhibitors; also: potency is read from the fitted curve at half-maximal effect
VDR bla reporter = VDR (human) inhibition, cell-based beta-lactamase validation; shares compounds with VDR inhibitor; VDR beta-lactamase reporter cells, FRET ratio; cells co-treated with VDR agonist LG190178; Potency, µM (top dose mostly 46.1 µM), without a hit: at the top dose activity change, negative = inhibition, usual class: inhibitors; actives 23% (n = 840); also: potency is read from the fitted curve at half-maximal effect; % is scaled to controls: 0 for no effect and ±100 for the full control effect
VDR viability = cytotoxic in counter-screen for VDR inhibitors | shares compounds with VDR inhibitor | cytotoxicity counter-screen, cell viability, qHTS | Potency, µM (titrated, usually from 48.3 µM), inactives show at the top dose activity change, negative = cytotoxicity, hits mostly cytotoxic | actives 18% (n = 840);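 also: potency is read from the fitted curve at half-maximal effect; plate controls were DMSO for no effect and high-concentration cycloheximide for full effect; nearly all actives have a fitted effect of over 75% in size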
* hit, by the source's call; ? = inconclusive; · = no result given; [ ] = remark or other dose. Calls follow the shape of the dose curve; as a rule, active = well fitted curve in the direction sought with a large enough effect; inconclusive = small, poorly fitted or top-dose-only effect, or another doubt; inactive = no such curve, though single readings can be large; an effect the other way counts as inactive or inconclusive.

SMILES | TDP1 inh | PLK1 PBD block | VDR inhibitor | KAT2A inh | DT40 TDP1 no CPT | DT40 TDP1 CPT | VDR confirm | VDR FP | VDR bla reporter | VDR viability | others
CCCc1nc2c3ccccc3ccn2c1Cc1cccc(F)c1 | · | -1% | · | · | ? | ? | · | · | · | ·
COc1ccc(Cl)cc1Nc1ccc2cc(S(=O)(=O)N3CCCCC3)ccc2n1 | -3% | · | 6% | 4% | ? | ? | · | · | · | ·
O=C1C(C2=C(O)c3ccccc3C2=O)=Nc2ccccc21 | 11% | ? | 13µM* | -3% | 15µM* | 10µM* | 0.75* | ? | -26% | ?
Cc1cc(NC(=O)CSC2=NS(=O)(=O)c3cc(F)ccc3N2)no1 | -5%[0.505 µM] | 3% | -8% | -3% | 0% | 18% | · | · | · | ·
O=C(Nc1cc(S(=O)(=O)N2CCOCC2)ccc1N1CCCCC1)c1ccc(Cl)cc1 | 2% | 5.3µM* | ? | -26% | 13µM* | 18µM* | 9.5* | ? | 2% | 22%
Cc1nn(-c2ccccc2)cc1/C=N/O | 4% | -7% | -5% | -3% | -3% | -12% | · | · | · | ·
COc1ccc(NS(=O)(=O)c2cccc(C(=O)NCc3ccccc3CN3CCOCC3)c2)cc1 | · | 1% | -11% | · | ? | -30% | · | · | · | ·
CO[C@H]1CN(C)C(=O)c2ccc(NS(=O)(=O)c3ccccc3F)cc2OC[C@H](C)NC[C@@H]1C | · | -18% | · | · | -16% | 4% | · | · | · | ·
Cc1cc(C)cc(C(=O)n2nc(C)c(S(=O)(=O)N3CCOCC3)c2C)c1 | 1% | · | -1% | -4% | 2% | -20% | · | · | · | ·
Cn1c(=O)[nH]c(=O)c2cc(C(=O)c3cc(F)ccc3O)cnc21 | -3% | -5% | -1% | -9% | ? | -12% | · | · | · | ·
COc1ccccc1-c1noc(-c2ccccc2C(=O)Nc2ccccc2)n1 | 2% | -5% | 6% | 1% | -25% | -22% | · | · | · | ·
CCCN(CC(=O)Nc1ccc(F)c(F)c1F)C(=O)CN1C(=O)NC2(CCCCC2)C1=O | · | -2% | -7% | · | -21% | -1% | · | · | · | ·
Cc1cccc(C)c1NC(=O)C(C1CC1)n1c(-c2ccc(-c3ccccc3)cc2)nc2ccccc21 (stereo unspecified) | · | 5% | · | · | ? | ? | · | · | · | ·
Cc1ccc(CCS(=O)(=O)c2ccc(C(C)(C)C)cc2)cn1 | · | 10% | 3% | 0% | ? | ? | · | · | · | ·
O=C(Nc1cc(S(=O)(=O)N2CCOCC2)ccc1N1CCCCC1)c1ccccc1Br | 1% | 4.7µM* | 89µM* | -16% | ? | ? | 17* | ? | 17% | 19%
O=C1Nc2ccc(I)cc2/C1=C/c1cc(Br)c(O)c(Br)c1 | 17%[56.1 µM] | · | 25µM* | 22µM* | ? | 13µM* | · | · | · | · | USP1 UbRho=74µM*
Cc1ccc(NN2C(=O)C=C(c3ccc(Cl)cc3)C2=O)cc1 | · | 4.7µM* | 50µM* | 1% | 4.1µM* | 5.8µM* | ? | ? | ? | ?
COc1cccc(C2c3c(ncn(-c4ccccc4C#N)c3=N)Oc3ccc4ccccc4c32)c1 (stereo unspecified) | 3% | · | · | · | · | · | · | · | · | ·
CCOC(=O)c1c(C)oc2c1c(C(c1cccnc1)N1CCOCC1)c(O)c1ccccc12 (stereo unspecified) | 11% | 6.7µM* | ? | -18% | 18µM* | ? | 16* | 13µM* | ? | ?
C=CCn1cccc(/C=C/C(=O)c2ccc(C(C)(C)C)cc2)c1=S | 8% | -10% | ? | -7% | 7.3µM* | 7.3µM* | 7.1* | 7.1µM* | ? | ?
COc1cccc(NC(=O)c2ccccc2-c2nc(-c3ccc(Cl)cc3)no2)c1 | 3% | -1% | 7% | -2% | ? | 3% | · | · | · | ·
CCOC(=O)c1c(C)oc2c1c1c(c3ccccc32)OCN(Cc2cccnc2)C1 | 7% | 4.7µM* | ? | -12% | ? | ? | 11* | 7.9µM* | 4% | ?
COc1ccc(C(C)=O)c(OC(=O)c2ccc(OC)c(OC)c2)c1 | 7% | -17% | 9% | -10% | -12% | 2% | · | · | · | ·
Cc1ccc(C(=O)c2coc3c2C(=O)C(=O)c2ccccc2-3)cc1 | 7% | ? | 7.1µM* | -7%[0.501 µM] | 4.6µM* | 3.3µM* | 4.7* | ? | -22% | ?
COC(=O)[C@]12CCCCC=C1N(Cc1ccc3c(c1)OCO3)C(=O)[C@H](CC(=O)NCc1cccc(C(F)(F)F)c1)C2 | · | -2% | · | · | ? | ? | · | · | · | ·
Cc1cc(C(C2C(=O)CC(C)(C)CC2=O)C2C(=O)CC(C)(C)CC2=O)cc(C)c1OC(F)F | · | 5.3µM* | 10µM* | -4% | -11% | -22% | 24* | ? | 30% | 22%
COc1ccc(C2=CC(=O)N(Nc3ccccc3)C2=O)cc1 | -3% | -25% | ? | -5% | 21µM* | 18µM* | 3.2* | 3.5µM* | -7% | 13%
Cc1ccc(C(=O)NC2(O)C(=O)c3ccccc3C2=O)cc1C | -1% | -22% | 10µM* | 0% | ? | ? | ? | ? | 13% | -1%
CCOC(=O)c1c(-c2ccccc2)csc1NC(=O)c1cc(-c2cccc(OC)c2)on1 | -4% | · | 79µM* | -13% | 9% | ? | 22* | 16µM* | -16% | -3%
COc1cccc(CNS(=O)(=O)c2c(C(=O)N3CCC(C)CC3)c(C)n(C)c2C)c1 | 4% | · | -4% | -10% | -4% | -6% | · | · | · | ·
